# Experimental data reported in PubChem BioAssay (NCI).
# About 79,000 compounds went through this panel and 15% of them were active in at least one assay; those are over-represented in the sample as a whole. Values without a mark were called inactive. Cut-off read from the data, not from the text of the source: active = growth inhibition above about 70%; inactive = the rest.
# Assay: NCI Yeast Anticancer Drug Screen. Data for the sgs1 mgt1 strain (AID 161);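 note: 0% = growth of cultures given vehicle only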
# Details: S. cerevisiae sgs1 mgt1 strain, at 50.0 µM, hits give high values
# Outline: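 Compounds are added to genetically altered yeast, and growth is compared with cultures given vehicle alone to give percent inhibition.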
row,Compound,growth inhibition
1,Clc1nc(N2CCOCC2)c2[nH]cnc2n1,3.9%
2,COc1ccc(/C=N/Nc2nc(C)c(C)s2)cc1,53.4%
3,c1cc2c3c(c1)ccc1cccc(c13)CC2,3.3%
4,COC(=O)C(Cc1c[nH]c2ccccc12)NP(=O)(O)OCC1OC(n2cc(F)c(=O)[nH]c2=O)CC1O (centres undefined),-38.5%
5,Cc1cc(C)c(NC(=O)C(Br)C(Br)c2ccccc2)c(C)c1 (centres undefined),5.1%
6,O=c1c2ccccc2nnn1OCc1ccccc1,11%
7,O=C(Nc1ccc([N+](=O)[O-])cc1)OCc1ccccc1,-9.35%
8,O=C(/C=C/CC(O)(c1ccccc1)c1ccccc1)Nc1ccccc1Cl,-4.85%
9,SC1c2ccccc2-c2ccccc21,7.5%
10,NCCNCCCCCCCCCCCCOS(=O)(=O)O,-6.35%
11,O=C1OC2C(Cl)C3CC1C2C3 (centres undefined),-22.3%
12,CC1(C)COC(c2ccc3ccccc3c2)OC1,-6.2%
13,CCc1ccccc1NOC,-1.05%
14,O=C1CNS(=O)(=O)N1,-16.5%
15,CC1(C)OP2(O)(OC(C)(C)c3ccccc32)c2ccccc21,12.3%
16,COc1ccc(/C=C(\Cl)c2ccc(OC)cc2)cc1,-26.6%
17,CC1S(=O)(=O)OCCCOS1(=O)=O,-9.95%
18,CCc1cc(O)cc(C)c1Cl,46.1%
19,O=S(=O)([O-])c1ccc2c(c1)-c1nc-2nc2[n-]c(nc3nc(nc4[n-]c(n1)c1ccc(S(=O)(=O)[O-])cc41)-c1cc(S(=O)(=O)[O-])ccc1-3)c1ccc(S(=O)(=O)[O-])cc21.[Cu+2].[Na+],-23.8%
